Inconclusive results are not listed. Active and inactive are the calls of the source. The call rests on the fitted dose curve; in most records, active means well fitted inhibition curve with a large enough effect; inconclusive means small, poorly fitted or top-dose-only effect; inactive means no such curve, though single readings can be large or run the other way.
Assay: Primary qHTS for small molecule stabilizers of the endoplasmic reticulum resident proteome: Secreted ER Calcium Modulated Protein (SERCaMP) assay (AID 1508630)
Conditions: SH-SY5Y GLuc-SERCaMP (Gaussia luciferase released on ER calcium loss) secretion, thapsigargin, luminescence; series mostly up to 38.4 µM; activity change, negative = inhibition: at the top concentration
Description: Assay Provider: Brandon K. Harvey Ph.D.
National Institute on Drug Abuse, National Institutes of Health, Baltimore, MD
Endoplasmic reticulum (ER) dysregulation is associated with human pathologies including neurodegenerative, cardiovascular, muscular, and diabetic conditions. Maintenance of ER calcium is critical for functions of the ER and its depletion can lead to loss of ER resident proteins, in a process termed exodosis. Therapeutic compounds capable of attenuating the redistribution of ER proteins under pathological conditions may slow or stop disease progression. To identify such compounds, we performed a quantitative high-throughput screen (qHTS) using the SERCaMP assay, which monitors secretion of ER resident proteins triggered by calcium depletion.
SERCaMP was initially developed as a reporter of ER calcium homeostasis using a Gaussia luciferase with a modified signal peptide and carboxy-terminus (GLuc-SERCaMP), modifications that confer secretion of the reporter in response to ER calcium depletion (Henderson et al., 2014). The assay was used to screen 9,501 compounds, including a collection of drugs approved by the FDA (US), EMA (EU), NHI (Japan), and HC (Canada) regulatory agencies (Huang et al., 2011). Since the SERCaMP reporter reflects the exodosis phenomenon (Trychta et al., 2018a), compounds identified in the screen have the potential to prevent exodosis by different mechanisms such as stabilizing ER calcium or augmenting ERS retrieval.
1. Henderson, M.J., Wires, E.S., Trychta, K.A., Richie, C.T., and Harvey, B.K. (2014). SERCaMP: a carboxy-terminal protein modification that enables monitoring of ER calcium homeostasis. Mol Biol Cell 25, 2828-2839.
2. Huang, R., Southall, N., Wang, Y., Yasgar, A., Shinn, P., Jadhav, A., Nguyen, D.T., and Austin, C.P. (2011). The NCGC pharmaceutical collection: a comprehensive resource of clinically approved drugs enabling repurposing and chemical genomics. Sci Transl Med 3, 80ps16.
3. Trychta, K.A., Back, S., Henderson, M.J., and Harvey, B.K. (2018a). KDEL Receptors Are Differentially Regulated to Maintain the ER Proteome under Calcium Deficiency. Cell Rep 25, 1829-1840 e1826.
SEQUENCE No. (1, 2, 3, etc.); […] (e.g., Cells, Incubation, Reagent, etc.); VALUE and DESCRIPTION.
1; Reagent; 5 uL; 1000 SH-SY5Y cells per wells
3; Compound; 23 nL; Control inhibitor / compound library
5; Reagent; 100 nM; Thapsigargin
7; Reagent; 1 uL; 0.5x coelenterazine
8; Detection; Luminescence; ViewLux imaging system
NOTES (numbers refer to sequence above)
1; SH-SY5Y human neuroblastoma cells stably expressing GLuc-SERCaMP (SH-SY5Y-GLuc-ASARTDL) cells were seeded in 1,536 well white tissue culture treated plates (Corning, Cat# 7464) in DMEM-high glucose-sodium pyruvate (ThermoFisher Scientific, Cat #10569) supplemented with 10% bovine growth serum (Hyclone), 10 U/ml penicillin (Gibco), 10 ug/ml streptomycin (Gibco), and 20 mM HEPES.
2; Assay plates were incubated for 5 hour at 37C in a humidified incubator containing 5% CO2.
3; qHTS libraries (23 nl, final concentrations of 1.53 uM, 7.67 uM, 38.3 uM) or controls (neutral control: DMSO, positive control: dantrolene) were added using a Kalypsis pin-tool Robotic System equipped with 1536 pinheads.
4; Cells were then incubated for 16 hours at 37C, 5% CO2.
5; Thapsigargin was added at 100 nM to deplete ER calcium stores.
6; Cells were incubated for 4 hour (37 °C, 5% CO2)
7; Gaussia luciferase in the medium was measured by adding 1 ul of 0.5x coelenterazine (final concentration 0.07x) prepared in Gaussia Luciferase Glow Assay Buffer (Pierce), without addition of the Cell Lysis Buffer Reagent.
8; Luminescence was measured using a ViewLux […] CCD imaging system (Perkin Elmer) equipped with clear filters. […] The same controls were also used for the calculation of the Z' factor, a measure of assay quality control, as previously described (Zhang et al., 1999). […]
On the % scale 0 is the no-effect control and ±100 the full control effect.

Activity change, negative = inhibition, inactive:
CN(C)c1ncc2nc(CCc3ccccc3)c(=O)n(Cc3ccc(F)cc3)c2n1 4.56%
CCNc1ncc2nc(-c3ccc(F)cc3)c(=O)n(C)c2n1 63.9%
COc1ccc(-c2nc3cnc(OC)nc3n(-c3ccccc3)c2=O)cc1 4.95%
Cc1noc(C)c1-c1ccc2ncnc(NCCN3CCOCC3)c2c1 51.7%
O=C(c1ccncc1)N1CCC[C@@]2(CCN(Cc3ccncc3)C2)C1 20.8%
COc1ncc2nc(C)c(=O)n(C[C@H]3CCCO3)c2n1 1.21%
CS(=O)(=O)N1CCC[C@@]2(CCN(Cc3ccc(C#N)cc3)C2)C1 5.8%
O=C(Oc1ccccc1)N1CCC2(CC1)CN(c1ccncc1)C2 8.29%
CNc1nc(-c2ccccc2C(F)(F)F)nc2ccccc12 -29.3%
Cn1c(=O)c(-c2cc(F)cc(F)c2)nc2cnc(Nc3ccccc3)nc21 18.9%
CCCCCc1c2c(cc(O)c1C(=O)O)OC(=O)c1cc(C(=O)CCCC)c(OC)cc1O2 15%
c1cncc(CNc2ccnc(-c3cccnc3)n2)c1 16.8%
O=C(c1cccc(F)c1)N1CCC[C@@]2(CCN(Cc3ccncc3)C2)C1 29.9%
COc1cc(C)c2c(c1C=O)Oc1c(c(C)c(O)c3c1C(O)OC3=O)OC2=O (stereo not given) 9.43%
N#CCCn1c(=O)cnc2cnc(OCc3ccccc3)nc21 34.1%
CC(C)CN1CCC2(CC1)CCN(C(=O)c1cnccn1)CC2 -4.88%
O=C(Nc1cccc(F)c1)N1CCCC2(CCN(C(=O)c3ccco3)CC2)C1 -1.35%
CCNc1ncc2ncc(=O)n(C)c2n1 14%
O=C(c1ccncc1)N1CCC2(CC1)CCN(c1ccccn1)CC2 24.3%
CN(C)C(=O)c1ccc(-c2cncnc2NCc2cccs2)cc1 3.41%
COCCn1c(=O)c(-c2ccc(Cl)cc2)nc2cncnc21 -12.3%
c1cncc(-c2nc(-n3ccnc3)c3ccccc3n2)c1 -0.35%
CC(C)NC(=O)N1CC2(CCN(C(=O)c3cccn3C)CC2)C1 26.9%
CC(=O)NCCNc1ncnc2ccc(-c3ccccc3C#N)cc12 -29.6%
COc1ccccc1CN1CC2(CCN(C(=O)c3cccc(F)c3)CC2)C1 10.2%
COc1ccc(-c2nc3cnc(OC)nc3n(CCC#N)c2=O)cc1 18.4%
COC(=O)N1CCC2(CC1)CN(C(=O)Nc1ccc(OC)cc1)C2 23.6%
CC(=O)NCCNc1nc(-c2ccc(N(C)C)cc2)nc2ccccc12 -13.3%
COc1ccc(Oc2ncc3nc(-c4cccs4)c(=O)n(Cc4cccs4)c3n2)cc1 8.15%
COc1ccc(-n2c(=O)c(-c3ccc(F)c(F)c3)nc3cncnc32)cc1 30.4%
COC(=O)N1CCC2(CCN(C(=O)Nc3cccc(F)c3)CC2)CC1 6.5%
COCC(=O)N1CCC2(CC1)CN(c1cccc(-c3ccccc3)c1)C2 8.88%
COc1cccc(Nc2ncc3nc(-c4cccs4)c(=O)n(-c4ccccc4)c3n2)c1 24.8%
COc1ccc(-c2nc3cnc(N(C)C)nc3n(-c3ccccc3)c2=O)cc1 -22%
Cn1cccc1C(=O)N1CCC2(CC1)CN(C(c1ccccc1)c1ccccc1)C2 5.59%
Cc1cccc(CNc2ncncc2-c2ccccc2Cl)c1 8.56%
COc1ccc(NC(=O)N2CC[C@@]3(CCCN(C(=O)c4ccco4)C3)C2)cc1 11.2%
COc1ccccc1CCn1c(=O)c(-c2cn(C)c3ccccc23)nc2cncnc21 55.6%
O=C(c1cc(C(F)(F)F)cc(C(F)(F)F)c1)N1CCC[C@@]2(CCN(c3ccccc3)C2)C1 -10.7%
COc1cccc(Nc2ncc3nc(CCc4ccccc4)c(=O)n(Cc4cccs4)c3n2)c1 13.4%
